Experimental data published in paper PMC5540273 (PLoS ONE, 2017).

test system: CDKL1; conditions: concentration: 1 μM, replicates: in singlicate; n = 1
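Note: KINOMEscan kinase panel screen.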

SMILES | %Inh [%]
N#CC1(c2cccc(C(=O)Nc3cccc(Oc4ccc5nc(NC(=O)C6CC6)sc5n4)c3)c2)CC1 | 14
Cc1ccc(C)c(NC(=O)Nc2ccc(C)c(-c3ccc(C(=O)Nc4ccncc4)cc3)c2)c1 [GSK1398473] | 0
O=C(Nc1n[nH]c2nc(-c3ccccc3O)ccc12)C1CC1 [SB-711880] | 42
CCn1c(-c2nonc2N)nc2c(-c3ccccc3)ncc(OCCCN)c21.O=C(O)C(F)(F)F.O=C(O)C(F)(F)F [GSK260205] | 7
Cl.Cl.NC(CNC(=O)c1cc(Br)c(-c2ccnc3[nH]ccc23)s1)c1ccccc1 (stereo not drawn) [GSK1322949] | 12
CCOc1nccc(-c2c(-c3ccc(F)cc3)ncn2C2CCNCC2)n1 [SB-249175] | 1
COc1cccc2c(-c3ccncc3)c(-c3ccc(F)cc3)nn12 [GW468513] | 2
CC(C)c1nc(-c2cccc(NS(=O)(=O)c3c(F)cccc3F)c2)c(-c2ccnc(Nc3ccc(N4CCOCC4)nc3)n2)s1.Cl [GSK1723980] | 74
O=C(Nc1n[nH]c2cc(-c3cccs3)ccc12)C1CC1 [SB-731284] | 50
Cc1ccc(NC(=O)c2cccc(N3CCCCC3)c2)cc1-c1ccc(C(=O)NCC2CC2)cc1 [GSK1917008] | 7
Cl.O=C(Nc1ccc(Oc2ccc3[nH]c(NC(=O)c4ccco4)nc3c2)cc1)Nc1cc(C(F)(F)F)ccc1F [GW683134] | 8
Cn1cc(-c2ccc3c(c2)CCN3C(=O)Cc2cc(F)cc(C(F)(F)F)c2)c2c(N)ncnc21 [GSK2635225] | 11
